The values below come from PubChem BioAssay AID1117353 (Cheminformatics & Chemogenomics Research Group (CCRG), …, 2015).

Values without a mark were called inactive. Calls of active or inactive are those of the source. Rule as the data show it: active = inhibition above about 50%; inactive = the rest.

In the assay the target is Vascular endothelial growth factor receptor 2 (Homo sapiens) (UniProt P35968). The experiment in a line: VEGFR2 inhibitors, primary assay, biochemical, Homo sapiens, LANCE Ultra TR-FRET, NPC library (AID 1117353). To be noted: LANCE Ultra TR-FRET kinase assay; at 20 µM (top of the series). In general terms: In TR-FRET formats the signal depends on donor and acceptor labels being close together.
Vascular endothelial growth factor receptor 2 (Homo sapiens), sequence (P35968 whole entry, looked up): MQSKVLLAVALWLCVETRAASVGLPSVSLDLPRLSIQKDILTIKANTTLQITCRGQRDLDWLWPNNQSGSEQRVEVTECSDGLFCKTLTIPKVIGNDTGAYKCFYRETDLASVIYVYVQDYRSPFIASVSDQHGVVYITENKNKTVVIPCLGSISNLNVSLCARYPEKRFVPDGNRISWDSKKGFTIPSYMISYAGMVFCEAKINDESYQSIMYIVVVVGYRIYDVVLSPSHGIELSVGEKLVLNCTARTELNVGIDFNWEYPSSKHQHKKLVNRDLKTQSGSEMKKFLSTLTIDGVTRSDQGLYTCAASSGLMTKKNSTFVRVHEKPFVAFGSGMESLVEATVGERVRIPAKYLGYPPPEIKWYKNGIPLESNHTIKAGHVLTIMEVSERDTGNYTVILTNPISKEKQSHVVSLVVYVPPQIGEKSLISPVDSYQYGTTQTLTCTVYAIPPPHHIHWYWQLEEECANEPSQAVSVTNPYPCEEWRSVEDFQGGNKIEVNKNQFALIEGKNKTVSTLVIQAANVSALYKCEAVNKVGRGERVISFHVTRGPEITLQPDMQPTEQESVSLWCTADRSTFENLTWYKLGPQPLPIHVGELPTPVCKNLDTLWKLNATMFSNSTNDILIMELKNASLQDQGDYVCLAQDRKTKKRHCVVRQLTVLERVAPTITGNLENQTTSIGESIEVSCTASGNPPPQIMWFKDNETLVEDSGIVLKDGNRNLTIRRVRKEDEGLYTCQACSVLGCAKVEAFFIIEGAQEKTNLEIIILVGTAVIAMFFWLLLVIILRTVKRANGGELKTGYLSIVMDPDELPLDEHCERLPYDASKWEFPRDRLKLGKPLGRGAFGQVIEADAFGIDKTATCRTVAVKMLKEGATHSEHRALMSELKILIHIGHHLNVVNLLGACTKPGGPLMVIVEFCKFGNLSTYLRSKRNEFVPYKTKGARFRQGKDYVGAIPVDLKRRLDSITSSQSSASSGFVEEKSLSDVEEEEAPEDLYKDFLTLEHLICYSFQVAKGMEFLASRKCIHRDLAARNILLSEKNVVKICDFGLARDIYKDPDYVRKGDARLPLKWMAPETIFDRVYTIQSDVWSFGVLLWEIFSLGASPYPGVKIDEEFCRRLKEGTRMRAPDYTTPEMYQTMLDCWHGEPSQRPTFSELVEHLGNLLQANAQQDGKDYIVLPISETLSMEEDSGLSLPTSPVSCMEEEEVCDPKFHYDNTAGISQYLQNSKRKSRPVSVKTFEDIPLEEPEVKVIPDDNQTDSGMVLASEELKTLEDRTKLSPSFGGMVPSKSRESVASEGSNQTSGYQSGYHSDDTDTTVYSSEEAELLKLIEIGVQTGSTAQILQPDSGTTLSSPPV
Take `Cc1nc2ccc(CN(C)c3ccc(C(=O)N[C@@H](CCC(=O)O)C(=O)O)s3)cc2c(=O)[nH]1`: the inhibition was 7.13%.

Consider `COc1cc(-c2ccc(=O)[nH]n2)ccc1OC(F)F`, for which the inhibition was -22.3%. For `O=C(CCCCCCC(=O)Nc1ccccc1)NO` the value was -32.6%. Under `CC(=O)Oc1ccc(C2(c3ccc(OC(C)=O)cc3)Oc3ccccc3NC2=O)cc1` stands -14.8%. Under `O=c1[nH]c(=O)n([C@H]2C[C@H](O)[C@@H](CO)O2)cc1F` stands -21.7%. `NC(=NCCCCCCN=C(N)/N=C(\N)Nc1ccc(Cl)cc1)/N=C(\N)Nc1ccc(Cl)cc1`: the inhibition is -1.66%. For `O=c1[nH]c(=O)n([C@H]2C[C@H](O)[C@@H](CO)O2)cc1C(F)(F)F` the value was -17.7%; for `[O-][n+]1ccccc1SSc1cccc[n+]1[O-]`, -17.4%. `Oc1c(I)cc(I)c2cccnc12`: the inhibition is 0.24%. For `CC(=O)[C@]1(O)Cc2c(O)c3c(c(O)c2[C@@H](O[C@H]2C[C@H](N)[C@H](O)[C@H](C)O2)C1)C(=O)c1ccccc1C3=O` the value was -143%; for `CC(C)C[C@H](NC(=O)[C@H](Cc1ccccc1)NC(=O)c1cnccn1)B(O)O`, 19%; for `CNC(=O)c1ccccc1Sc1ccc2c(/C=C/c3ccccn3)n[nH]c2c1`, 100% (active). For the molecule `COc1cccc2c1C(=O)c1c(O)c3c(c(O)c1C2=O)C[C@@](O)(C(C)=O)C[C@@H]3O[C@H]1C[C@H](N)[C@H](O)[C@H](C)O1`, the inhibition was 14%. As to `COC(=O)Nc1nc2ccc(Sc3ccccc3)cc2[nH]1`, the inhibition is 6%. Regarding `CN(C)c1ccc2nc3ccc(=[N+](C)C)cc-3sc2c1`, the inhibition is -6.83%.

For the molecule `COC(=O)Nc1nc2ccc(S(=O)c3ccccc3)cc2[nH]1` (stereo not drawn), the inhibition is 8.1%. For `CCCSc1ccc2nc(NC(=O)OC)[nH]c2c1` the value was -6.58%; for `CCCCCCCCCCCCCC[N+](C)(C)C`, 11.2%; for `COC(=O)Nc1nc2ccc(C(=O)C3CC3)cc2[nH]1`, 69.1% (active).

Consider `COC(=O)[C@H]1[C@H]2C[C@@H]3c4[nH]c5cc(OC)ccc5c4CCN3C[C@H]2C[C@@H](OC(=O)/C=C/c2ccc(O)c(OC)c2)[C@@H]1OC`, for which the inhibition was 16.4%. For `COc1cc(NCc2ccc3nc(N)nc(N)c3c2C)cc(OC)c1OC` the value was 35.8%. For `Cc1ccccc1C(=O)Nc1ccc(C(=O)N2CCCC(N(C)C)c3ccccc32)cc1` (stereo not drawn) the value was 41.5%; for `Cc1ccc2nc(N)[nH]c(=O)c2c1Sc1ccncc1`, -56.2%. For `Cc1cc(=O)c2c(O)c3c(O)cc(=O)c4c3c3c(cc(O)c1c23)C(C)(C)C=4O` the value was 22.3%. On to `CCc1nc(N)nc(N)c1-c1ccc(Cl)cc1`, for which the inhibition is 17%. For `COC(=O)Nc1nc2ccc(C(=O)c3cccs3)cc2[nH]1` the value was 60% (active); for `Cc1nc(N)nc(N)c1-c1ccc(Cl)c(Cl)c1`, -0.1%; for `COc1ccc2cc1Oc1ccc(cc1)C[C@H]1c3c(cc4c(c3Oc3cc5c(cc3OC)CCN(C)[C@@H]5C2)OCO4)CCN1C`, 30.3%. With `O=C(NOCC1CC1)c1ccc(F)c(F)c1Nc1ccc(I)cc1Cl`, the inhibition is 12.4%.

In the case of `S=c1nc[nH]c2nc[nH]c12`, the inhibition is 15.9%. For `O=C1c2c(O)ccc(O)c2C(=O)c2c(NCCNCCO)ccc(NCCNCCO)c21` the value was -38%. Under `CCC(C)n1ncn(-c2ccc(N3CCN(c4ccc(OC[C@H]5CO[C@](Cn6cncn6)(c6ccc(Cl)cc6Cl)O5)cc4)CC3)cc2)c1=O` (stereo partly drawn) stands 22.4%. Under `COc1ccc(-c2ccc3cc(C(=O)O)ccc3c2)cc1C12CC3CC(CC(C3)C1)C2` stands 96.3% (active). In the case of `COCc1c(C(C)C)nc(C(C)C)c(/C=C/[C@@H](O)C[C@@H](O)CC(=O)O)c1-c1ccc(F)cc1`, the inhibition is 31.8%. For `CCCCCCCCCCCCCCCCCCNC(=O)OC1CCN(C(=O)OC[C@H](COC(=O)N(Cc2cccc[n+]2CC)C(=O)c2ccccc2OC)OC)CC1` the value was -459%; for `CCCOc1ccc2nc(NC(=O)OC)[nH]c2c1`, 10.2%.

Regarding `CC(C)(C)C(=O)OCOP(=O)(COCCn1cnc2c(N)ncnc21)OCOC(=O)C(C)(C)C`, the inhibition was -10.9%.

In the case of `CCCCCCNC(=O)n1cc(F)c(=O)[nH]c1=O`, the inhibition was -15.1%.

The inhibition is the drop in the measured response relative to a control, in per cent.
